From PubChem BioAssay (NCI)
About 83,000 compounds went through this panel and 20% of them were active in at least one assay; those are over-represented in the sample as a whole.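 Cells were grown in 96-well plates and exposed to the test compound at a single concentration for 48 hours; results are reported as percent growth, with values below 10 considered active.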 A number with no mark means an inactive call. Activity calls are given as the source filed them.

How the values were obtained:
Test in all cases: NCI-60 one-dose screen, 48 h (100 = growth as untreated, 0 = no growth, -100 = all killed)
Conditions in all cases: 10 µM unless noted
[1] = tested on: HCT-15 colon
[2] = tested on: HT29 colon
[3] = tested on: SNB-75 CNS
[4] = tested on: SNB-19 CNS
[5] = tested on: U251 CNS
[6] = tested on: PC-3 prostate
[7] = tested on: SK-MEL-5 melanoma
[8] = tested on: UACC-62 melanoma
[9] = tested on: LOX IMVI melanoma
[10] = tested on: SK-MEL-28 melanoma

CCn1c(=O)c2c(=O)c3c4c(oc3oc2c2ccccc21)C(=O)c1ccccc1C4=O
growth [1]: 79.6%
growth [2]: 63%
growth [3]: 120%
growth [4]: 90.2%
growth [5]: 57.7%
growth [6]: 42.4%
growth [7]: 67.4%
growth [8]: 64%
growth [9]: 32.4%
growth [10]: 107%

COc1cc(OC)c(C(=O)/C=C/c2cccc(C#N)c2)c(OC)c1
growth [1]: 3.28% (active)
growth [2]: 8.61% (active)
growth [3]: 17.3%
growth [4]: 14.8%
growth [5]: 8.67% (active)
growth [6]: 32.1%
growth [7]: 7.71% (active)
growth [8]: 10.9%
growth [9]: -6.01% (active)
growth [10]: 34.4%

CCCn1c(=S)sc2c(Cl)nc(C)nc21
growth [1]: 12.7%
growth [2]: 84%
growth [3]: 8.62% (active)
growth [4]: 93.5%
growth [5]: 79%
growth [6]: 100%
growth [7]: 108%
growth [8]: 54.7%
growth [9]: -78.5% (active)
growth [10]: 102%

CCCC(C(=O)OCC)C(C)OC(=O)OCC (stereo not given)
growth [1]: 99.9%
growth [2]: 104%
growth [3]: 79%
growth [4]: 106%
growth [5]: 102%
growth [6]: 102%
growth [7]: 103%
growth [8]: 103%
growth [9]: 99.1%
growth [10]: 107%

Nc1cc2c(cc1N)-c1cc(N)c(N)cc1C2
growth [1]: 97.4%
growth [2]: 107%
growth [3]: 79.9%
growth [4]: 107%
growth [5]: 99.1%
growth [6]: 80.5%
growth [7]: 101%
growth [8]: 99.9%
growth [9]: 94%
growth [10]: 115%

NC(=S)NN=C1CCCCC1
growth [1]: 77.7%
growth [2]: 47.5%
growth [3]: 105%
growth [4]: 106%
growth [5]: 76.4%
growth [6]: 82.7%
growth [7]: 99.2%
growth [8]: 90%
growth [9]: 77.9%
growth [10]: 98.3%

Cc1ccc2nc(-c3c(N)n[nH]c3CCCO)[nH]c(=O)c2c1
growth [1]: 106%
growth [2]: 104%
growth [3]: 91%
growth [4]: 106%
growth [5]: 105%
growth [6]: 92.3%
growth [7]: 105%
growth [8]: 100%
growth [9]: 101%
growth [10]: 115%

Clc1nc(Cl)c2ncn(C/C=C/Cn3cnc4c(Cl)nc(Cl)nc43)c2n1
growth [1]: 50.1%
growth [2]: 48%
growth [3]: 65%
growth [4]: 74.5%
growth [5]: 57.4%
growth [6]: 66.6%
growth [7]: 68.7%
growth [8]: 79.1%
growth [9]: 38.8%
growth [10]: 98.8%

Nc1c(C(=O)Nc2cccc([N+](=O)[O-])c2)sc2nc3c(cc12)C(O)CCC3 (stereo not given)
growth [1]: 39.9%
growth [2]: 17.4%
growth [3]: 16.9%
growth [4]: 79.9%
growth [5]: 51.4%
growth [6]: 57.2%
growth [7]: 35.1%
growth [8]: 47.3%
growth [9]: 62.8%
growth [10]: 54.9%

COc1cccc(NC(=O)c2sc3nc4c(cc3c2N)CCCC4)c1
growth [1]: 20.8%
growth [2]: 41.5%
growth [3]: 18.2%
growth [4]: 39.4%
growth [5]: 19.8%
growth [6]: 19.2%
growth [7]: 26.3%
growth [8]: 33.2%
growth [9]: 40.5%
growth [10]: 48.9%

COc1cc(-c2n[nH]nc2-c2ccc3c(c2)OCCO3)cc(OC)c1OC
growth [1]: 6.81% (active)
growth [2]: -12.7% (active)
growth [3]: 25.4%
growth [4]: 42.6%
growth [5]: -27.3% (active)
growth [6]: 16.5%
growth [7]: -39.5% (active)
growth [8]: 27%
growth [9]: 15.2%
growth [10]: 38.9%

CCOC(=O)C1=C(C)NC(=O)NC1c1ccc(OCC(=O)N/N=C/c2ccc(Cl)cc2)cc1 (stereo not given)
growth [1]: 97.5%
growth [2]: 94.3%
growth [3]: 79.1%
growth [4]: 89.5%
growth [5]: 91.9%
growth [6]: 89%
growth [7]: 97.1%
growth [8]: 87.3%
growth [9]: 98.2%
growth [10]: 105%

C[N+](C)(C)c1ccc(CC2c3ccccc3-c3ccccc32)cc1
growth [1]: 98.1%
growth [2]: 65.9%
growth [3]: -3.78% (active)
growth [4]: 23.2%
growth [5]: 19.3%
growth [6]: 56.1%
growth [7]: 77.1%
growth [8]: 81.5%
growth [9]: 86.3%
growth [10]: 81.3%

Nc1c(C(=O)Nc2ccccc2)sc2nc3c(cc12)CN(Cc1ccccc1)CC3
growth [1]: 73.3%
growth [2]: 78.8%
growth [3]: -46.2% (active)
growth [4]: 76.1%
growth [5]: 75%
growth [6]: 67.3%
growth [7]: 85.6%
growth [8]: 70.6%
growth [9]: 67%
growth [10]: 60.3%

CCCCCCc1nc2c(c(C)nn2-c2ccccc2)c2c1CCCCC2
growth [1]: 108%
growth [2]: 100%
growth [3]: 105%
growth [4]: 99.9%
growth [5]: 102%
growth [6]: 94.1%
growth [7]: 94.3%
growth [8]: 101%
growth [9]: 98.2%
growth [10]: 107%

CN(C)C1CCC(NC2=CC(=O)C=CC2=O)CC1 (stereo not given)
growth [1]: 114%
growth [2]: 116%
growth [3]: 86.1%
growth [4]: 115%
growth [5]: 111%
growth [6]: 104%
growth [7]: 106%
growth [8]: 110%
growth [9]: 97.9%
growth [10]: 113%

CCC(c1ccc(OC)cc1)C(CC)c1ccc(O)c(CN2CCCC2)c1 (stereo not given)
growth [1]: 1.62% (active)
growth [2]: 4.26% (active)
growth [3]: 71.5%
growth [4]: 40.6%
growth [5]: 7.11% (active)
growth [6]: 24.4%
growth [7]: -91.8% (active)
growth [8]: -74.1% (active)
growth [9]: -79.1% (active)
growth [10]: -50.9% (active)

CNC(=O)Cc1nc(-c2cccc(NS(=O)(=O)c3c(F)cccc3F)c2F)c(-c2ccnc(Nc3ccccc3)n2)s1
growth [1]: 72.1%
growth [2]: 6.8% (active)
growth [3]: 58.2%
growth [4]: 75.4%
growth [5]: 86.6%
growth [6]: 81.8%
growth [7]: 63.2%
growth [8]: 5.51% (active)
growth [9]: 9.18% (active)
growth [10]: 15.2%

COC12CC(=O)C(C(C)=O)=C(O)C1(C)c1c(O)c(C)c(O)c(C(C)=O)c1O2 (stereo not given)
growth [1]: 66.6%
growth [2]: 86.5%
growth [3]: 83.5%
growth [4]: 52.8%
growth [5]: 57.2%
growth [6]: 73%
growth [7]: 46.1%
growth [8]: 40.6%
growth [9]: 57.5%
growth [10]: 86.4%

CC1(C)OC2COC3(C(=O)O)OC(C)(C)OC3C2O1 (stereo not given)
growth [1]: 98.8%
growth [2]: 99.8%
growth [3]: 87.2%
growth [4]: 92.1%
growth [5]: 102%
growth [6]: 100%
growth [7]: 102%
growth [8]: 97.7%
growth [9]: 95.6%
growth [10]: 107%

C=C1C(=O)O[C@H]2[C@H]1CC/C(Cn1cc(-c3ccsc3)nn1)=C\CC[C@@]1(C)O[C@@H]21
growth [1]: -77.5% (active)
growth [2]: -68.5% (active)
growth [3]: 21.7%
growth [4]: 59.8%
growth [5]: 4.91% (active)
growth [6]: -20.4% (active)
growth [7]: -42.1% (active)
growth [8]: -55.7% (active)
growth [9]: -94.3% (active)
growth [10]: -54% (active)

COC1=CC(c2ccc[nH]2)=N/C1=C\c1[nH]c(C)c(CCCn2cc(CCCCCCCCC[C@@H]3Cc4cc(O)ccc4C4CC[C@]5(C)[C@@H](O)CC[C@H]5C43)nn2)c1C (stereo not given in full)
growth [1]: 35%
growth [2]: 23.6%
growth [3]: 88.8%
growth [4]: 77.7%
growth [5]: 44.1%
growth [6]: 45%
growth [7]: 35.5%
growth [8]: 12.9%
growth [9]: 13.4%
growth [10]: 75.9%

CCN(C(=O)c1cc2ncccc2[nH]1)[C@H]1CCC[C@@H](NCc2cccc(F)c2)C1
growth [1]: 100%
growth [2]: 105%
growth [3]: 88%
growth [4]: 98.7%
growth [5]: 107%
growth [6]: 102%
growth [7]: 96.3%
growth [8]: 98%
growth [9]: 94.8%
growth [10]: 103%

CCN1C(=O)/C(=c2\sc3n(c2=O)C2C(NN=3)N(CC)C(=S)N2CC)c2ccccc21 (stereo not given)
growth [1]: 100%
growth [2]: 111%
growth [3]: 84.6%
growth [4]: 97.2%
growth [5]: 97.3%
growth [6]: 94%
growth [7]: 103%
growth [8]: 97.8%
growth [9]: 98.4%
growth [10]: 108%

CC[C@]1(O)C[C@@H]2CN(Cc3c([nH]c4ccccc34)[C@@](C(=O)OC)(c3cc4c(cc3OC)N(C)[C@H]3[C@@](O)(C(=O)OC)[C@H](OC(C)=O)[C@]5(CC)[C@@H]6C[C@@H]6CN6CC[C@]43[C@@H]65)C2)C1
growth [1]: 60.7%
growth [2]: -2.26% (active)
growth [3]: 10.1%
growth [4]: 51.7%
growth [5]: 6.95% (active)
growth [6]: 14%
growth [7]: 2.99% (active)
growth [8]: 34%
growth [9]: 19.1%
growth [10]: 64.4%

CCNc1nc(N2CC(=O)Nc3cc(OC)ccc32)c2ccccc2n1
growth [1]: 6.11% (active)
growth [2]: 0.723% (active)
growth [3]: 24.7%
growth [4]: 19.2%
growth [5]: 8.29% (active)
growth [6]: 6.21% (active)
growth [7]: -81.6% (active)
growth [8]: 9.13% (active)
growth [9]: 20.5%
growth [10]: 45%

Cc1ccc(-c2csc3nc(C)c(CCCl)c(=O)n23)cc1
growth [1]: 98.5%
growth [2]: 105%
growth [3]: 74.7%
growth [4]: 100%
growth [5]: 106%
growth [6]: 83.5%
growth [7]: 89.7%
growth [8]: 88.2%
growth [9]: 89.1%
growth [10]: 113%
